This is an account of results in PubChem BioAssay.

Activity calls are given as the source filed them.

For one assay, the target named is Albumin (Bos taurus) (UniProt P02769). As to the kind of experiment: bovine serum albumin binders on microarray, profiling panel, artefact control for SMM control protein annotation, biochemical, small-molecule microarray, Alexa647 label, 635/667 nm fluorescence (AID 1118).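 Note: score merges 667 nm emission intensity and signal-to-noise per printed compound spot.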 The note with it: BSA-A647 binding, fluorescence 635 nm, higher = more signal.
Assay [1] in a line: small-molecule microarray binders of probe aXIP, primary screen, biochemical, NeuroSMM set, 635/667 nm fluorescence (AID 1119).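 Note: probe is the protein aXip251-270 applied at 1 µg/mL to compound-printed slides; binding of probe to printed compounds measured as 667 nm fluorescence plus signal to noise.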 The note with it: higher = more signal, called active from +8 up or from −8 down.
Assay [2] is described as follows: small-molecule binders of probe aNOTCH3, primary screen, biochemical, small-molecule microarray, 635/667 nm fluorescence (AID 1120).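 Note: probe is a biotin-tagged antibody raised against NOTCH3 rather than NOTCH3 protein; score merges spot fluorescence near 667 nm with spot signal to noise.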 Conditions: higher = more signal.
The nature of assay [3]: small-molecule binders of probe aNOTCH2, primary screen, biochemical, small-molecule microarray, 635/667 nm fluorescence (AID 1121).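 Note: score merges feature fluorescence read at 667 nm with its signal to noise.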 The note with it: higher = more signal.
Assay [4] concerns the target Carbonic anhydrase 2 (Homo sapiens) (UniProt P00918). Kind of assay: CAII small-molecule binders, profiling panel, biochemical, small-molecule microarray, Alexa647-labelled CAII (AID 1122). Conditions: CAII-A647 binding fluorescence, higher = more signal.
Assay [5] in a line: COS7 lysate on small-molecule microarray, probe aHis, 635 nm (AID 1123).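 Note: z-score combines 667nm fluorescence intensity with signal-to-noise per printed compound spot.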 Conditions: COS7 cell lysate, fluorescence, higher = more signal.
Assay [6] is described as follows: compound binding in COS7 lysate, probe aLAP1, primary screen, cell lysate, small-molecule microarray (AID 1124).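 Note: lysate comes from COS7 cells expressing LAP1 and is applied at 0.3 µg/mL; score merges spot fluorescence near 667 nm with signal-to-noise over triplicate slides.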 The note with it: probe aLAP1, fluorescence, higher = more signal.
In the next assay the test system is Sam68 (KHDRBS1). Kind of assay: Sam68 small-molecule binders, primary screen, biochemical, small-molecule microarray, 635 nm fluorescence (AID 1125).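 Note: score merges 667 nm channel intensity with signal to noise over triplicate slides.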 Conditions: small-molecule microarray binding, higher = more signal.
In assay [7] the test system is Chordin-like protein 2 (CHRDL2). Kind of assay: CHRDL2 small-molecule binders, primary screen, biochemical, small-molecule microarray, 635 nm fluorescence (AID 1126).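 Note: printed compound slides probed with Chrdl2 protein at 4 µg/mL for 1 h at 4 C; score merges 667 nm emission intensity with signal to noise over three replicate slides.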 Conditions: small-molecule microarray binding, fluorescence 635 nm; higher = more signal.
For assay [8], the target named is Concanavalin-A (Canavalia ensiformis) (UniProt P02866). As to the kind of experiment: ConA small-molecule binders, primary screen, artefact control for SMM control protein annotation, biochemical, small-molecule microarray, Alexa647 label, 635 nm (AID 1127).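 Note: z combines 667 nm emission intensity with signal-to-noise across three replicate slides.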 Conditions: ConA-A647 binding fluorescence, higher = more signal.
Assay [9] in a line: anti-His antibody binders, primary screen, artefact control for SMM control protein annotation, biochemical, small-molecule microarray, 635 nm fluorescence (AID 1128).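 Note: score merges feature fluorescence with signal-to-noise for each printed compound spot.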 Conditions: anti-His Alexa647 antibody binding, higher = more signal.
Assay [10] relates to Human papillomavirus type 1a E7 protein (residues 1-88). Kind of assay: HPV1a E7 small-molecule binders, primary screen, biochemical, small-molecule microarray, residues 1-88, 635 nm (AID 1129). The note with it: small-molecule microarray binding, fluorescence 635 nm; higher = more signal.
Assay [11] addresses Focal adhesion kinase 1 (Homo sapiens) (UniProt Q05397). As to the kind of experiment: small-molecule microarray binders of FAK, primary screen, biochemical, 635/667 nm fluorescence, BSA, DTT (AID 1130).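 Note: composite of spot emission at 667 nm and signal to noise over triplicate slides.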 The note with it: PTK2 binding, 635 nm fluorescence, higher = more signal.
For assay [12], the system named is Fibrinogen (Alexa647-labelled). As to the kind of experiment: fibrinogen binders on compound microarrays, profiling panel, artefact control for SMM control-protein annotation, biochemical, small-molecule microarray, 635/667 nm fluorescence (AID 1131).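 Note: z-score merges 667 nm fluorescence with per-spot signal-to-noise over triplicate slides.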 The note with it: fibrinogen-A647 binding fluorescence, higher = more signal.
The target in assay [13] is Follistatin (Homo sapiens) (UniProt P19883). Kind of assay: follistatin binders on small-molecule microarrays, primary screen, biochemical, small-molecule microarray, 635/667 nm fluorescence (AID 1132). Conditions: FST binding, 635 nm fluorescence, higher = more signal.
Assay [14] addresses Fibroblast growth factor 2 (Homo sapiens) (UniProt P09038). Kind of assay: FGF2 binders on small-molecule microarrays, primary screen, biochemical, small-molecule microarray, 635/667 nm fluorescence (AID 1133). The note with it: small-molecule microarray binding, FGF2, fluorescence 635/667; higher = more signal.
Assay [15] in a line: mitochondrial membrane potential change in A549 cells, profiling panel, cell-based, JC-1 fluorescence, basal, 24 h, 100 nL (AID 1138).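 Note: A549 lung adenocarcinoma cells under basal conditions with no added stimulus; test concentration not given here.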 The note with it: higher = more signal.
In the next assay the test system is Lefty1. Kind of assay: Lefty1 binders on small-molecule microarrays, primary screen, biochemical, small-molecule microarray, 635/667 nm fluorescence (AID 1139). The note with it: small-molecule microarray binding, fluorescence 635/667; higher = more signal.
For assay [16], the system named is wheat germ agglutinin (Triticum aestivum), Alexa647-labelled. As to the kind of experiment: wheat germ agglutinin binders on compound microarrays, profiling panel, artefact control for SMM control-protein annotation, biochemical, small-molecule microarray, 635/667 nm fluorescence (AID 1140).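 Note: score merges 667 nm feature emission with signal to noise over triplicate slides.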 Conditions: WGA-A647 binding, 635 nm fluorescence, higher = more signal.

For assay [17], the target named is Luciferin 4-monooxygenase (Photinus pyralis) (UniProt P08659). Kind of assay: firefly luciferase enzyme inhibitors, primary screen, biochemical, luminescence, purified enzyme, 2006 set (AID 1141).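 Note: cell-free assay with purified firefly luciferase at 100 ng per well in PBS; test concentration not given here.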 Conditions: SteadyGlo luminescence, 30 min, higher = more signal, called active from +8 up or from −8 down.
Luciferin 4-monooxygenase (Photinus pyralis), sequence (P08659 whole entry, looked up): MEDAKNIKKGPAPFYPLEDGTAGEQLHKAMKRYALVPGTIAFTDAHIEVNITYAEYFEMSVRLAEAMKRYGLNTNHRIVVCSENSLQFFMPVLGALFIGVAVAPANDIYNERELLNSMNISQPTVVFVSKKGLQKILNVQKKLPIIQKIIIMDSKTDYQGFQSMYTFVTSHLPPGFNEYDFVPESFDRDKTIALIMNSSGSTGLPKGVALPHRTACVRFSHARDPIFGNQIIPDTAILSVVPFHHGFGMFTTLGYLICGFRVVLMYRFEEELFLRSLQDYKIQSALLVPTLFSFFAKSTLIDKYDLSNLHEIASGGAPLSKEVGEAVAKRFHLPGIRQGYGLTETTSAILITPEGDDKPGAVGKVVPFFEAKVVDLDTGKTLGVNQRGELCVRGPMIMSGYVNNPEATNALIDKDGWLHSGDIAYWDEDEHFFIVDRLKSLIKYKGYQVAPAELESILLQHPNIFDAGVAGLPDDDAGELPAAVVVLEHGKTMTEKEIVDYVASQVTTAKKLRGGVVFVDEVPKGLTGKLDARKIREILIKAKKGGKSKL

Concanavalin-A (Canavalia ensiformis), sequence (P02866 whole entry, looked up): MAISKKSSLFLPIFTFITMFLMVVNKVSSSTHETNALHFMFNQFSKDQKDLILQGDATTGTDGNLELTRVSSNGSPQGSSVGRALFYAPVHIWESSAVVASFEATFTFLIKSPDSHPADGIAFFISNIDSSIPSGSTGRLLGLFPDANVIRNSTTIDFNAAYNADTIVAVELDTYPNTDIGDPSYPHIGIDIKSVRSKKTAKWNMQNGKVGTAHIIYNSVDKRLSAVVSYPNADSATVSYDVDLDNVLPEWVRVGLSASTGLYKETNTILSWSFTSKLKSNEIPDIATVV
Follistatin (Homo sapiens), sequence (P19883 whole entry, looked up): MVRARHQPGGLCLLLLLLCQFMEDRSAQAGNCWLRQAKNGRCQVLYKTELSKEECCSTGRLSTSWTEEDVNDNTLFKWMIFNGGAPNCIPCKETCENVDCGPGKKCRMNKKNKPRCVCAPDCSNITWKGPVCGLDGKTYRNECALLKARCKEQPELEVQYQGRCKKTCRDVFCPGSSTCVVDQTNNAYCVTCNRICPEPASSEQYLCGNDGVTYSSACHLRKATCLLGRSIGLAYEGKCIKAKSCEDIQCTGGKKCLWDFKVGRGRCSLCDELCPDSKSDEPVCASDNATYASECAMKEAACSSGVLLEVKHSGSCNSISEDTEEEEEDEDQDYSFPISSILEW
Focal adhesion kinase 1 (Homo sapiens), sequence (Q05397 whole entry, looked up): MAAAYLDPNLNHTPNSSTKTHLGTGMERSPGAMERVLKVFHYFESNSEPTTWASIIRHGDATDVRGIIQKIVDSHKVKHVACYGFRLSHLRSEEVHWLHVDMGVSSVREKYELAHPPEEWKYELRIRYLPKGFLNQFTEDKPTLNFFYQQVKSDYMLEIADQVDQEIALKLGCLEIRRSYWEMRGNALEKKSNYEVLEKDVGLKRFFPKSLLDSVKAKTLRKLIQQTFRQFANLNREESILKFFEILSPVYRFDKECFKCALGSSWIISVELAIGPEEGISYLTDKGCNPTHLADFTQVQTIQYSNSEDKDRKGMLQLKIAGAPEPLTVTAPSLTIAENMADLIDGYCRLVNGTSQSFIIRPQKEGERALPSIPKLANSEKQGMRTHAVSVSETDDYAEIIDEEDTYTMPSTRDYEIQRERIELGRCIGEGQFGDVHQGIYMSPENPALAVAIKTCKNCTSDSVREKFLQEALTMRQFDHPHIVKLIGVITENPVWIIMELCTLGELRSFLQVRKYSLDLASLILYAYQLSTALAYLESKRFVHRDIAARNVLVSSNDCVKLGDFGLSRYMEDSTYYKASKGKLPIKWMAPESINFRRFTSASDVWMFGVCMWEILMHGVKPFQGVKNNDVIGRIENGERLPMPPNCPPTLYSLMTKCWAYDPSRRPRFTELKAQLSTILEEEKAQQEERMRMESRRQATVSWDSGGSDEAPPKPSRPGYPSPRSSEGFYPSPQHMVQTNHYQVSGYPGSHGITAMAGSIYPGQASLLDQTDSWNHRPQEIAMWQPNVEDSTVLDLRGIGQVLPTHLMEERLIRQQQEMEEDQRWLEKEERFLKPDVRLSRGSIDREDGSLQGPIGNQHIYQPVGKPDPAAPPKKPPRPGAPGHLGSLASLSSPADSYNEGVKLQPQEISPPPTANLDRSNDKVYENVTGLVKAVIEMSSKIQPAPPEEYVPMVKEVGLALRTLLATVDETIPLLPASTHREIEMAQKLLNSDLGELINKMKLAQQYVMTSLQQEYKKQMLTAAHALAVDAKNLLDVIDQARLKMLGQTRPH
Fibroblast growth factor 2 (Homo sapiens), sequence (P09038 whole entry, looked up): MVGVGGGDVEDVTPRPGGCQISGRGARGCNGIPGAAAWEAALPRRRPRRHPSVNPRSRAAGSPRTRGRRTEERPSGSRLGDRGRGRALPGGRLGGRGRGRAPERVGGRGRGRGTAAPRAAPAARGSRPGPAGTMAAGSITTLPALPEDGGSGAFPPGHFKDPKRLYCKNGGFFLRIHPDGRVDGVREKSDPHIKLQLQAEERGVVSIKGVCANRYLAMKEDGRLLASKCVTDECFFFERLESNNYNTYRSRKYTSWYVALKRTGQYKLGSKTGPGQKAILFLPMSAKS
Albumin (Bos taurus), sequence (P02769 whole entry, looked up): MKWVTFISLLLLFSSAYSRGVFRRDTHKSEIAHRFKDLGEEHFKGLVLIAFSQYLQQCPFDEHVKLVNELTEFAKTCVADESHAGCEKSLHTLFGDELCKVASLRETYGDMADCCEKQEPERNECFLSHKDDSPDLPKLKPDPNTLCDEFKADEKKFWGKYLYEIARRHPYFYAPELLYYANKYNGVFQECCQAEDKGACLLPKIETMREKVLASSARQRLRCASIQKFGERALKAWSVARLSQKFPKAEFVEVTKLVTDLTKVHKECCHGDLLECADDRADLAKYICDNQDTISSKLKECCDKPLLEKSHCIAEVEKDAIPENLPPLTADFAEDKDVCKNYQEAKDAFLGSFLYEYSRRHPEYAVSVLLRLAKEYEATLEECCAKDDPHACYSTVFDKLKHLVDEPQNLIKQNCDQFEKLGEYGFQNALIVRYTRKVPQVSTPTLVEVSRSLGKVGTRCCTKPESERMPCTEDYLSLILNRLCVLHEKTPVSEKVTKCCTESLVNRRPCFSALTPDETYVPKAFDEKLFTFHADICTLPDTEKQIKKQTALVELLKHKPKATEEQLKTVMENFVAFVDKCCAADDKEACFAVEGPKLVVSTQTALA

With `CCCCCCc1nc(-c2cc(C)c(OC)c(C)c2)c(C)c2c1[Si](C(C)C)(C(C)C)OC2`, the composite z-score with Albumin (Bos taurus) was -0.58; in assay [2] it was -0.165; in [3], -0.209; in assay [4] it was -0.146; in [5], 0.0188; in assay [6], -0.373. Besides, the composite z-score in the assay on Sam68 (KHDRBS1) was -0.611; in assay [7], 0.574; in assay [8], -0.112; in [9], -0.351; in [10] it was 0.0093; in [11], 0.126. Further, the composite z-score was -0.273 in assay [12]; 0.204 in [13]; -0.18 in assay [14]; 0.195 with Lefty1; -0.496 in [16]. Besides, the composite Z-score in [1] is 0.792 (inactive). Moreover, the z-score in [15] was -0.522; in assay [17], 0.325 (inactive).
For `Cn1cccc1C(O)C1C=CC2C(=O)NC(=O)C2N1Nc1ccc(Cl)cc1Cl` (stereo not given), the composite z-score was determined as 1.04 with Albumin (Bos taurus); 0.569 in assay [2]; 0.403 in [3]; 0.731 in assay [4]; 2.79 in assay [5]; 1.26 in [6]. Besides, the composite z-score with Sam68 (KHDRBS1) is 1.29; in assay [7] it was -0.851; in assay [8] it was 1.21; in assay [9], 1.43; in assay [10], 1.24; in assay [11], 1.42. The composite z-score is 1.02 in assay [12]; 1.28 in assay [13]; 0.0937 in assay [14]; -0.207 in the assay on Lefty1; 1.15 in assay [16]. Further, the composite Z-score in [1] is 0.589 (inactive). Also, the z-score was -0.13 in assay [15] and -1.4 (inactive) in assay [17].
Regarding `COCCOC(=O)N1C(=O)[C@@]2(c3cc(C#CC4=CCCCC4)ccc31)[C@H](C(N)=O)[C@H]1C(=O)O[C@H](c3ccccc3)[C@H](c3ccccc3)N1[C@@H]2c1ccccc1OCCO`, the composite z-score in the assay with Albumin (Bos taurus) was -0.24; in assay [2], -0.0057; in assay [3] it was -0.114; in [4] it was 0.652; in assay [5] it was 1.59; in assay [6], 0.806. The composite z-score in the assay with Sam68 (KHDRBS1) turned out to be 1.31; in assay [7], 0.588; in assay [8], 1.11; in assay [9] it was 1.34; in assay [10], 1.21; in assay [11], 0.143. The composite z-score in assay [12] was determined as 0.939; in [13], 1.31; in assay [14], 1.42; with Lefty1, 0.943; in [16], 1.05. In addition, the composite Z-score in assay [1] was -0.0254 (inactive). The z-score is -1.89 in assay [15] and -0.591 (inactive) in assay [17].
As to `C[N+](C)(C)CCCC[C@@H]1NC(=O)[C@H]2C[C@@H](C(=O)NCCCCCCN)[C@@H](c3ccc(O)cc3)N2C1=O`, the composite z-score was 0.98 with Albumin (Bos taurus); 0.201 in assay [2]; 0.14 in [3]; 0.685 in assay [4]; 1.08 in assay [5]; -0.186 in assay [6]. For the same molecule, the composite z-score was 1.23 with Sam68 (KHDRBS1); -0.117 in assay [7]; 1.13 in [8]; 3.15 in [9]; 1.13 in assay [10]; 0.145 in assay [11]. In addition, the composite z-score is 0.973 in assay [12]; 0.835 in assay [13]; 0.299 in assay [14]; -0.046 with Lefty1; 1.17 in assay [16]. Also, the composite Z-score in [1] was 0.289 (inactive). Besides, the results for the z-score in assay [15] and in assay [17] were 0.792 and -0.932 (inactive), respectively.
For `O=C1O[C@@H](c2ccccc2)[C@@H](c2ccccc2)N2[C@@H](c3ccccc3OCCO)[C@]3(C(=O)Nc4ccc(C#CCCO)cc43)[C@@H](C(=O)N3CCCCCCC3)[C@H]12`, the composite z-score with Albumin (Bos taurus) was determined as 0.366; in [2], 2.26; in [3] it was 1.23; in assay [4] it was 0.972; in assay [5], 5.27; in assay [6], 1.6. Besides, the composite z-score with Sam68 (KHDRBS1) amounted to 1.3; in assay [7] it was 1.72; in assay [8] it was 1.2; in assay [9], 3.38; in [10], 1.3; in assay [11], 4.83. Further, the composite z-score was 0.958 in assay [12]; 1.55 in assay [13]; 1.14 in [14]; 1.87 in the assay with Lefty1; 1.74 in assay [16]. Also, the composite Z-score in [1] was 10.6 (active). The z-score in assay [15] is 0.163; in [17] it was 0.205 (inactive).
As for `C=CC[C@]1(C(=O)NCCN2CCOCC2)N=C(c2ccc(OCCCO)cc2)O[C@H]1c1ccccc1CN=[N+]=[N-]`, the composite z-score is -0.91 in the assay with Albumin (Bos taurus); -0.273 in assay [2]; 0.0855 in assay [3]; 0.724 in assay [4]; 1.41 in assay [5]; 0.034 in assay [6]. In addition, the composite z-score with Sam68 (KHDRBS1) is 0.826; in assay [7] it was 1.38; in assay [8] it was -0.438; in assay [9], 0.625; in [10], 1.18; in assay [11], -0.319. Further, the composite z-score in assay [12] was 0.636; in assay [13], 1.46; in assay [14], 1.68; in the assay on Lefty1 it was 0.0118; in assay [16] it was 1.03. Further, the composite Z-score in assay [1] was 0.363 (inactive). For the same molecule, the figures for the z-score in assay [15] and in assay [17] were 2.52 and -1.37 (inactive), respectively.
